Key:
MST1 = tested on: T1, MST1
T1 construct: gene STK4

LZK = tested on: T2, LZK
T2 construct: gene MAP3K13

MEK2 = tested on: T3, MEK2
T3 construct: gene MAP2K2

MEK4 = tested on: T4, MEK4
T4 construct: gene MAP2K4

MINK = tested on: T5, MINK
T5 construct: gene MINK1
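Note: kd values determined as follow-up on hits from a single-replicate KINOMEscan panel screen.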

## COc1cccc(C2=C(Nc3cc(Cl)c(O)c(Cl)c3)C(=O)NC2=O)c1 [SB-390767]
LTK
  Kd: > 10 µM
MST1
  Kd: 1.8 µM
NEK2
  Kd: > 10 µM
PAK3
  Kd: > 10 µM

## COc1cccc(NC(=O)Nc2ccc(C)c(-c3ccc(C(=O)Nc4ccncc4)cc3)c2)c1 [GSK1398474]
LYN
  Kd: 4.4 µM
MAK
  Kd: > 10 µM

## CC(=O)c1c(C)c2cnc(Nc3ccc(N4CCNCC4)cn3)nc2n(C2CCCC2)c1=O
LZK
  Kd: > 10 µM

## COc1ccc(Nc2nccc(N3CCC(NC(=O)c4cc5ccccc5s4)C3)n2)cc1 (stereo not shown) [GSK1379738]
MAK
  Kd: > 10 µM

## CNCc1ccc2nc(NC(=O)c3ccc(C(C)(C)C)cc3)cn2c1
MAP3K15
  Kd: 3.8 µM

## Cc1ccc(NC(=O)c2ccc(Cl)cc2)cc1-c1ccc(C(=O)Nc2ccncc2)cc1 [GSK1398467]
MARK2
  Kd: > 10 µM

## Cc1ccccc1Cn1ccn2c(=O)cc(N3CCOCC3)nc12 [GSK2269905]
MARK4
  Kd: > 10 µM

## COc1ccc(-c2coc3ccc(-c4nnc(C)o4)cc23)cc1
MARK4
  Kd: > 10 µM

## CCc1ccc(-c2ccc3c(c2)-c2n[nH]cc2S(=O)(=O)N3C)cc1
MEK2
  Kd: > 10 µM

## O=C(Nc1n[nH]c2nc(-c3cccs3)c(Br)cc12)C1CC1 [SB-735297]
MEK4
  Kd: > 10 µM

## O=c1cc(N2CCOCC2)nc2n(Cc3cccc(Cl)c3Cl)c3ccccc3n12 [GSK2299009]
MELK
  Kd: > 10 µM

## NS(=O)(=O)c1cccc(N/C=C2\C(=O)Nc3ccc(S(=O)(=O)Cc4c(Cl)cccc4Cl)cc32)c1 [GSK398099]
MINK
  Kd: 0.79 µM

## CC(C)c1cc(-c2ccc3c(N)n[nH]c3c2)nc(N)n1 [GSK2250882]
MKNK2
  Kd: 0.16 µM

## CNC(=O)c1ccc(C)c(-n2c(C)cc(OCc3ccc(F)cc3F)c(Br)c2=O)c1
MKNK2
  Kd: > 10 µM

## Nc1nccc(-c2c(-c3ccc(F)cc3)ncn2C2CCN(Cc3ccccc3)CC2)n1 [SB-219980]
NLK
  Kd: 0.14 µM

Source: paper PMC5540273 (PLoS ONE, 2017)
